The text below walks through data of PubChem BioAssay.

Structures are written as SMILES. Active and inactive are the calls of the source.

Test [1] concerns PRMT1 (protein arginine N-methyltransferase 1). The test is described as follows: small molecules binding arginine methyltransferase PRMT1 – biochemical, small-molecule microarray, 635 nm fluorescence, primary screen (AID 1088).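 Also: binding of Prmt1 protein to compounds spotted on small-molecule microarray slides.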 The note with it: higher = more signal.
Test [2] can be described thus: growth effects on S. cerevisiae YJM789 – YJM789 clinical isolate, OD600, 24 h, basal, primary screen (AID 1089).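 Also: growth of clinical yeast isolate S. cerevisiae YJM 789 seeded 1000 cells per well; test concentration not given here.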 The note with it: higher = more signal, called active from +8 up or from −8 down.
Test [3] is described as follows: S. pombe growth modifiers, basal conditions – strain 972, OD600, 24 h, no modulator, primary screen (AID 1090).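 Also: basal condition with compound alone and no growth modifier present; test concentration not given here.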 As to conditions: S. pombe 972 growth, higher = more signal, called active from +8 up or from −8 down.
Test [4] can be described thus: budding yeast growth modifiers under rapamycin – strain BY4716, OD600, 96 h, primary screen (AID 1091). Also: test concentration not given here. As to conditions: S. cerevisiae BY4716 + rapamycin, higher = more signal, called active from +8 up or from −8 down.
For test [5], the target named is Torsin-1A-interacting protein 2 (Homo sapiens) (UniProt Q8NFQ8). The test can be described thus: small molecules binding lysate-expressed LULL1 – cell lysate, human LULL1 lysate, 635/667 nm fluorescence, primary screen (AID 1092).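 Also: probe is lysate of COS7 cells overexpressing human LULL1; score merges per-feature 667 nm fluorescence with signal-to-noise.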 As to conditions: small-molecule microarray, hLULL1 lysate binding, 635 nm fluorescence; higher = more signal.
Test [6] in a line: optical density change of DRC41 E. coli – strain DRC41, OD650, 24 h, E. coli filamentation project, primary screen (AID 1093).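 Also: MC1000 strain lacking acrAB efflux and sulA so SOS filamentation is blocked; test concentration not given here.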 The note with it: E. coli DRC41 growth, higher = more signal, called active from +8 up or from −8 down.
Test [7] is described as follows: probe aLefty2 binding to arrayed compounds – biochemical, biotinylated probe, 635/667 nm fluorescence, primary screen (AID 1094).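 Also: score merges spot fluorescence near 667 nm with spot signal-to-noise ratio.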 The note with it: small-molecule microarray, higher = more signal.
In test [8] the test system is Noggin (protein binding on small-molecule microarray). The test can be described thus: small molecules binding Noggin protein – biochemical, 635/667 nm fluorescence, primary screen (AID 1095).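 Also: score merges 667 nm feature fluorescence with signal to noise over triplicate slides.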 The note with it: 635 nm fluorescence, higher = more signal.
The target in test [9] is Neurogenic locus notch homolog protein 3 (Homo sapiens) (UniProt Q9UM47). The test is described as follows: small molecules binding NOTCH3 protein – biochemical, 635/667 nm fluorescence, primary screen (AID 1096). As to conditions: small-molecule microarray, 635 nm fluorescence, higher = more signal.
Test [10] can be described thus: probe aEGFR binding to arrayed compounds – biochemical, biotinylated probe, 635/667 nm fluorescence, primary screen (AID 1097).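 Also: probe is a biotinylated anti-EGFR antibody binding compounds printed on slides; score combines fluorescence near 667 nm and signal to noise of each spot.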 The note with it: small-molecule microarray, higher = more signal.

Chain of Torsin-1A-interacting protein 2 (Homo sapiens) (Q8NFQ8 whole entry, looked up): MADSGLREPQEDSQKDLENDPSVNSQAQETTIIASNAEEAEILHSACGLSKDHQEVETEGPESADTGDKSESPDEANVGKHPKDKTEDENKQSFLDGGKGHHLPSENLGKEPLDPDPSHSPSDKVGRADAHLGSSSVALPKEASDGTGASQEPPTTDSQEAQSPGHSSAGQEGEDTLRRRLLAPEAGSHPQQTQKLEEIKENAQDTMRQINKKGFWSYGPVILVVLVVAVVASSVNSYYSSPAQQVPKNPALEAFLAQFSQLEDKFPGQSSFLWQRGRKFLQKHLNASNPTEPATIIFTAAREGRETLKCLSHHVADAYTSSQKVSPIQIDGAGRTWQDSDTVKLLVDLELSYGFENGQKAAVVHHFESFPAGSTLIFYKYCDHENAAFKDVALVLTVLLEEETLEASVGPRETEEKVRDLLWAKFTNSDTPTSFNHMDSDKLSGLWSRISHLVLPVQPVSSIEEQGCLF
Chain of Neurogenic locus notch homolog protein 3 (Homo sapiens) (Q9UM47 whole entry, looked up): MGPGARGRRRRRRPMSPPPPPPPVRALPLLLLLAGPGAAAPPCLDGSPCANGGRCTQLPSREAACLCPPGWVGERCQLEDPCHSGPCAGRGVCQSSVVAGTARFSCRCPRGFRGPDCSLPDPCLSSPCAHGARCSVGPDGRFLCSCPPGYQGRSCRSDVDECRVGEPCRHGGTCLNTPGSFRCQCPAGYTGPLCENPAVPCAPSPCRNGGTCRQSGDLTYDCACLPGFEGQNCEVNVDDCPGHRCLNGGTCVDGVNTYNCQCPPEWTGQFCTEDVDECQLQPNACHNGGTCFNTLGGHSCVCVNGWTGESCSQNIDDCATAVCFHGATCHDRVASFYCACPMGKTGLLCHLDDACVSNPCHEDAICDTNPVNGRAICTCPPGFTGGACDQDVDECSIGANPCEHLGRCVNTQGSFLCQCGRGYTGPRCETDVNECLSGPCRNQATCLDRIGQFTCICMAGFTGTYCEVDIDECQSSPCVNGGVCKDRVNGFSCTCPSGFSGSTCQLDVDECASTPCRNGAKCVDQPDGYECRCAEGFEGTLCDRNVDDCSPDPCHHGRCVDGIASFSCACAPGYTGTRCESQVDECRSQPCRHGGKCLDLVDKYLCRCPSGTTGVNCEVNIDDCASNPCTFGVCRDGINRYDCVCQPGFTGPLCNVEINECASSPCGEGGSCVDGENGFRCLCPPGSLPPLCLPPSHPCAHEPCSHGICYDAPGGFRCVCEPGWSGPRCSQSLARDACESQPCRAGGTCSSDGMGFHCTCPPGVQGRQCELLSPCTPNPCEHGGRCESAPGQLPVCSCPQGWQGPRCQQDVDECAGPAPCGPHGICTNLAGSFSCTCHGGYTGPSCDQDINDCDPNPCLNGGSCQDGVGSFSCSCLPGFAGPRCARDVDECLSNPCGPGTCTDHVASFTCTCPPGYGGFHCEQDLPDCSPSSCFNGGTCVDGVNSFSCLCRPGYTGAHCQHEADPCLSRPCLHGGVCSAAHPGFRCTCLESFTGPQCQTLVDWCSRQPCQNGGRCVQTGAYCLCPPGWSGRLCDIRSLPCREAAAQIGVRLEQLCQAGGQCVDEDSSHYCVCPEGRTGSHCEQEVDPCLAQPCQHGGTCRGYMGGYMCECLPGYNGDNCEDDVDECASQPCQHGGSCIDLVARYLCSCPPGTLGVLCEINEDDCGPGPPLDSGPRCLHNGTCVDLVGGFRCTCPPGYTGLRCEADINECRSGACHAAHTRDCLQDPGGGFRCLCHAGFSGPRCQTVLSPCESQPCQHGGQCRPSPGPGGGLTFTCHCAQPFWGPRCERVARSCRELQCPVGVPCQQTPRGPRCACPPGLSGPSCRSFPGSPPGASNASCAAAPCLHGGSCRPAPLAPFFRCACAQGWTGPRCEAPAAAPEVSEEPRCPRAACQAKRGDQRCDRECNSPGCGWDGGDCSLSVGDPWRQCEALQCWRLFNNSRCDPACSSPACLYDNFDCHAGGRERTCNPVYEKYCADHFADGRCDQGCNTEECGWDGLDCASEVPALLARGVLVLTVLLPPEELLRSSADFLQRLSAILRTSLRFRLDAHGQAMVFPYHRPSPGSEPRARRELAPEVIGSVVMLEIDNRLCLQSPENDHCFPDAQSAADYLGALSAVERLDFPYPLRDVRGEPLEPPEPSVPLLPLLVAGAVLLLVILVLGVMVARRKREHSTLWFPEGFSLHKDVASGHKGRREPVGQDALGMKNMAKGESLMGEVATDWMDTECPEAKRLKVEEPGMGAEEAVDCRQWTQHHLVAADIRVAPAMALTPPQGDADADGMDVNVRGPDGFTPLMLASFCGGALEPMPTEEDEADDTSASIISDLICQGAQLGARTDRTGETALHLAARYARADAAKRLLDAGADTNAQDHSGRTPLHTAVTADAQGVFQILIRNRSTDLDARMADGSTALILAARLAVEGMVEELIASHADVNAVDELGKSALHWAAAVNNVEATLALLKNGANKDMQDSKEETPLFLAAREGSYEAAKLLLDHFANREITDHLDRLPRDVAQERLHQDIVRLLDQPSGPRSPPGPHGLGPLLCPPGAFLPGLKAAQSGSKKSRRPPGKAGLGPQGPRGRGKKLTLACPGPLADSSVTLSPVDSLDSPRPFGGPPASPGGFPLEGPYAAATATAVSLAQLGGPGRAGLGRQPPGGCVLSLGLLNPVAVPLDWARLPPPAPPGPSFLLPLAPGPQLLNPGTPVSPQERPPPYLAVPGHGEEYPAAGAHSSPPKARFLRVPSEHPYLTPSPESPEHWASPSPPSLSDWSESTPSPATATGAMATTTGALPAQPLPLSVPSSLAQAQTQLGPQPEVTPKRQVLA

For the compound `COc1ccc([Si](C)(C)[C@@H]2[C@@H](CC(=O)N(CCO)Cc3ccccc3)O[C@]3(C(=O)N(Cc4cccc(I)c4)c4ccccc43)[C@H]2C)cc1`, the composite z-score in test [1] is 1.46; in [5] it was 0.444; in test [7], 0.0553; in [8], 1.51; in test [9], 1.07; in test [10], 0.0102. In addition, the z-score was -0.0171 (inactive) in [2], 1.27 (inactive) in test [3], 3.46 (inactive) in test [4] and 0.645 (inactive) in test [6].
On to `C=CCNC(=O)[C@H]1[C@@H]2C(=O)O[C@@H](c3ccccc3)[C@@H](c3ccccc3)N2[C@@H](c2ccc(OCCO)cc2)[C@]12C(=O)N(C(=O)OCCOC)c1ccc(C#CCC(C(=O)OC)C(=O)OC)cc12`, for which the composite z-score in test [1] worked out at 1.54; in [5], 3.45; in test [7], 0.771; in [8] it was 1.42; in test [9], 1.08; in test [10] it was 0.315. Further, the z-score was 2.06 (inactive) in [2], 1.07 (inactive) in test [3], 6.82 (inactive) in test [4] and -0.0319 (inactive) in test [6].
In the case of `C=CC[C@]1(C(=O)NCC(O)CO)N=C(c2ccc(OCCCO)cc2)O[C@H]1c1ccccc1CN=[N+]=[N-]` (stereo not given in full), the composite z-score in test [1] is 1.01; in test [5], 3.51; in test [7], 0.239; in [8] it was -0.62; in [9], -0.922; in test [10] it was -0.0828. The z-score in test [2] is -0.0604 (inactive); in test [3], -0.234 (inactive); in test [4], -0.83 (inactive); in test [6], 0.384 (inactive).
Turning to `CCOC(=O)C1=CCC(c2cccn2C(=O)OC(C)(C)C)N(S(=O)(=O)c2ccc(C)cc2)C1` (stereo not given), the composite z-score in [1] is 1.48; in test [5] it was 3.36; in test [7] it was 0.194; in test [8], 0.205; in test [9], 1; in test [10] it was -0.0004. The z-score is -0.0556 (inactive) in [2], 0.69 (inactive) in test [3], 0.382 (inactive) in [4] and -0.0304 (inactive) in test [6].
With `CC(C)C[C@H]1NC(=O)CNC(=O)[C@@]23C(=O)N[C@@H](Cc4ccccc4)C2[C@H](C)[C@@]2(C)O[C@H]2C3/C=C/C/C=C\CNC1=O` (stereo not given in full), the composite z-score in [1] was 1.08; in test [5], 0.921; in [7], -0.157; in [8] it was 0.104; in [9], 0.713; in test [10] it was -0.105. Moreover, the z-score in test [2] was -0.599 (inactive); in test [3], 0.189 (inactive); in [4], -0.612 (inactive); in [6], -0.743 (inactive).
For the compound `COCCOC(=O)N1C(=O)[C@@]2(c3ccccc31)[C@H](C(=O)Nc1nc3ccccc3s1)[C@H]1C(=O)O[C@H](c3ccccc3)[C@H](c3ccccc3)N1[C@@H]2c1ccccc1OCCO`, the composite z-score is 1.56 in test [1]; 2.73 in [5]; 0.248 in test [7]; 0.579 in test [8]; 1.1 in test [9]; -0.0035 in test [10]. Also, the z-score in test [2] was 2.4 (inactive); in test [3], 2.78 (inactive); in test [4] it was 5.08 (inactive); in test [6] it was 0.694 (inactive).
For the compound `COC(=O)[C@@]1(Cc2ccccc2)[C@H]2c3cc(C(=O)N(C)C)n(Cc4nc5ccccc5[nH]4)c3C[C@H]2CN1C(=O)c1ccccc1`, the composite z-score is 0.964 in test [1]; 3.5 in test [5]; 0.718 in [7]; -0.307 in test [8]; 1.06 in test [9]; 0.135 in [10]. The z-score in test [2] was -0.895 (inactive); in test [3] it was 0.338 (inactive); in test [4] it was -0.678 (inactive); in test [6], 0.914 (inactive).
Turning to `CCOC(=O)C[C@H]1[C@H](OC(=O)c2cc3ccccc3oc2=O)[C@@H](NC(=O)Cc2ccc(OC)cc2)c2cc(OCCCO)ccc2N1C(=O)Cc1ccc(OC)cc1`, the composite z-score in test [1] was 0.638; in [5], 1.65; in test [7], -0.058; in test [8], 0.534; in [9] it was 0.91; in test [10], -0.0313. Also, the z-score was -0.903 (inactive) in [2], -1.04 (inactive) in [3], -1.79 (inactive) in test [4] and 1.52 (inactive) in test [6].
`C[N+](C)(C)CCCC[C@@H]1NC(=O)[C@H]2C[C@@H](C(=O)NCCCCCN)[C@@H](c3ccc(O)cc3)N2C1=O`: the composite z-score in test [1] worked out at 1.54; in test [5], 3.06; in test [7], 0.0829; in test [8], 1.57; in test [9], 1.11; in test [10], 0.152. For the same compound, the z-score in test [2] was -0.407 (inactive); in test [3], -2.01 (inactive); in [4], -1.2 (inactive); in test [6] it was -0.162 (inactive).
With `COc1cc(Cc2cc3c(c(CCc4ccccc4)n2)[Si](C(C)C)(C(C)C)O[C@H]3c2ccccc2)cc(OC)c1OC`, the composite z-score is -0.651 in test [1]; -0.355 in test [5]; -0.0284 in test [7]; -0.288 in test [8]; -0.446 in test [9]; -0.129 in [10]. Moreover, the z-score in test [2] was -2.28 (inactive); in test [3], -19.9 (active); in [4] it was -0.549 (inactive); in test [6], -0.637 (inactive).
For `COc1ccc([Si](C)(C)[C@H]2[C@H](CC(=O)N3CCC[C@H]3CO)O[C@@]3(C(=O)N(Cc4cccc(N5CCCCC5=O)c4)c4ccccc43)[C@@H]2C)cc1`, the composite z-score in [1] is 1.52; in test [5], 1.98; in test [7], -0.174; in test [8], 1.23; in test [9] it was 1.09; in [10], -0.139. Further, the z-score is -0.439 (inactive) in [2], 0.294 (inactive) in test [3], -1.23 (inactive) in test [4] and 0.561 (inactive) in test [6].
Turning to `CCOC(=O)C1=CC[C@@H](c2ccccc2)N(S(=O)(=O)c2ccc(C)cc2)[C@@H]1C#N`, the composite z-score was 0.712 in test [1]; 2.69 in test [5]; 0.0979 in test [7]; -0.59 in test [8]; 0.749 in test [9]; -0.013 in test [10]. Further, the z-score in test [2] was -0.671 (inactive); in test [3], -2.08 (inactive); in [4], 0.529 (inactive); in test [6] it was 0.405 (inactive).
In the case of `CC(C)N1C(=O)[C@@]2(Cc3ccccc31)c1ccccc1C(=O)N(Cc1ccccc1C(F)(F)F)[C@H]2c1ccc(CO)cc1`, the composite z-score was 1.31 in test [1]; 2.23 in test [5]; -0.269 in test [7]; 0.841 in [8]; 0.99 in test [9]; 0.116 in test [10]. The z-score is -0.0493 (inactive) in test [2], -0.706 (inactive) in [3], -1.81 (inactive) in test [4] and -0.569 (inactive) in [6].
As to `Cc1ccc(S[C@]2(C(=O)NCC(C)C)CC(=O)N(C(C)C)[C@@H]2c2ccc(CO)cc2I)cc1`, the composite z-score in test [1] was 1.53; in test [5], 0.979; in test [7] it was 0.0968; in test [8], -1.6; in test [9], -0.0735; in test [10] it was -0.127. Besides, the z-score was -1.68 (inactive) in test [2], -2.56 (inactive) in test [3], -0.0302 (inactive) in [4] and 0.97 (inactive) in test [6].
